# Where “and” joins values, the source holds several entries; their conditions need not be identical. Identical values can stand only once. Records with an inconclusive call do not appear. A call without a number means that no potency is given here. Calls of active or inactive are those of the source. The call rests on the fitted dose curve; in most records, active means well fitted inhibition curve with a large enough effect; inconclusive means small, poorly fitted or top-dose-only effect; inactive means no such curve, though single readings can be large or run the other way.
# Test: Primary qHTS for inhibitors of nuclear receptor binding SET domain protein 2 (NSD2) in an RCH-ACV wild type WT cells (2C) (AID 1645877); further: nearly all actives have a fitted effect of over 70% in size
# Details: RCH-ACV (leukaemia line) NSD2 WT (2C) viability, CellTiter-Glo, 72 h; series mostly up to 44.9 µM
# Potency means the concentration at half of the fitted maximal effect.
row,SMILES,Potency
1,COC[C@H]1OC(=O)c2coc3c2[C@@]1(C)C1=C(C3=O)[C@@H]2CC[C@H](O)[C@@]2(C)C[C@@H]1OC(C)=O,580 nM (active)
2,O=C(O)CCCOc1ccc(Cl)cc1Cl,inactive
3,O=C(Oc1ccc([N+](=O)[O-])cc1)N1CCC(C(O)(c2ccc3c(c2)OCO3)c2ccc3c(c2)OCO3)CC1,inactive
4,COC(C)(C)CCCC(C)C/C=C/C(C)=C/C(=O)OC(C)C (stereo unspecified),inactive
5,O=C(O)c1cc(Oc2ccc(C(F)(F)F)cc2Cl)ccc1[N+](=O)[O-],inactive
6,Nc1ccc(Cl)cc1,inactive
7,C/C=C(/C)C(=O)O[C@H]1C(C)=C2[C@H]([C@@H]1OC(=O)CCCCCCC)[C@@](C)(OC(C)=O)C[C@H](OC(=O)CCC)[C@@]1(O)[C@H]2OC(=O)[C@@]1(C)O,6.5 nM (active) and 16.6 nM (active)
8,CC(=O)NCCc1c[nH]c2ccccc12,inactive
9,S=C(NC1CCCCC1)N1CCC(c2cnc[nH]2)CC1,inactive
10,CC(N[C@H]1C[C@H]1c1ccccc1)c1ccc2c(c1)OCCO2 (stereo partly specified),inactive
11,N=c1c2c(-c3ccccc3)c(-c3ccccc3)n(Cc3ccccc3)c2ncn1C1CCC(O)CC1 (stereo unspecified),263 nM (active)

# From PubChem BioAssay (NCATS)
